In article PMC4336329 (PLoS ONE, 2015):
The whole screen tested about 310,000 compounds, of which about 2,200 (0.71%) showed an effect of 50% or more. Effects have a minus sign here. For the sample, strong results were picked, then their nearest neighbours and some compounds at random.

target: human ether-à-go-go-related gene (hERG) potassium channel (human, UniProt Q12809); test: primary screen, population patch clamp on CHO cells stably expressing hERG; higher = less effect of the substance
Sequence (Q12809 whole entry, looked up): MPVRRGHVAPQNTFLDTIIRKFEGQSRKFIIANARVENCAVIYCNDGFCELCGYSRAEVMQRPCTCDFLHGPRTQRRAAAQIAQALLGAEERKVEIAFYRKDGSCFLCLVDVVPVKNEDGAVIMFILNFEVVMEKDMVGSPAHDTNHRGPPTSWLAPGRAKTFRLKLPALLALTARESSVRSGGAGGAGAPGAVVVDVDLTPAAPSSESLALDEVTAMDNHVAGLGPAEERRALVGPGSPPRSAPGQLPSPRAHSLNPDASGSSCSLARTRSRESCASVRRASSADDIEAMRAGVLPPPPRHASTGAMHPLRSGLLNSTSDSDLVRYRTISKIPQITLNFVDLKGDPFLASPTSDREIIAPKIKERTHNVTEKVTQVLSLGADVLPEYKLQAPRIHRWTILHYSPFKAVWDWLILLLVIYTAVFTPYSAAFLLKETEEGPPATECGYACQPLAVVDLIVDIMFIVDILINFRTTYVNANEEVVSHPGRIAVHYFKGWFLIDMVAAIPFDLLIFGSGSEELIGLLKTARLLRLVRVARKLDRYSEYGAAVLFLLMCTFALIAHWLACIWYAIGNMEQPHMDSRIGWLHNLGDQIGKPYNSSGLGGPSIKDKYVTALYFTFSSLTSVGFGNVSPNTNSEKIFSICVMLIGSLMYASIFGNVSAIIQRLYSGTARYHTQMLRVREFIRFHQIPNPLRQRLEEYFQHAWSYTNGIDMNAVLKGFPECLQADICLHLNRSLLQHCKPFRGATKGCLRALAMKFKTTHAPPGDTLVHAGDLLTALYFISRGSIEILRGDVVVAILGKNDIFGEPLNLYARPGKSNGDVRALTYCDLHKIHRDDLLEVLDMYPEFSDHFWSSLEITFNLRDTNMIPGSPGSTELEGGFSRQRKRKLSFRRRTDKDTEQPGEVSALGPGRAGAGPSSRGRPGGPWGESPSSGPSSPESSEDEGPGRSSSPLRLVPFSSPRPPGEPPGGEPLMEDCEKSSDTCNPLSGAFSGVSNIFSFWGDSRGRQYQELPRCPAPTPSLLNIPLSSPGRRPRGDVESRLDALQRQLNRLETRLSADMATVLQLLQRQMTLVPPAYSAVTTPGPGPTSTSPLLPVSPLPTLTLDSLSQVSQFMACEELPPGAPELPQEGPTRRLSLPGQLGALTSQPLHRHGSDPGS

Compound	hERG current change (%, negative = inhibition) at 1uM
CCOC(=O)N1CCN(S(=O)(=O)c2ccc(C(=O)Nc3nnc(C)o3)cc2)CC1	7.3%
N#Cc1ccc(OCC(=O)N2CCN(S(=O)(=O)c3ccc(Cl)s3)CC2)cc1	-22.7%
COC(=O)c1ccc(S(=O)(=O)NCCSc2nnc3c4ccccc4n(C)c3n2)cc1	1.09%
Cc1ccc(N2CCN(CCCN3C(=O)C4CCCN4C3=O)CC2)cc1.Cl (centres unmarked)	4.77%
COc1ccc(C[C@H]2CN3C(=NC[C@H]3C)N2CCNC(=O)c2ccc(C)c(Br)c2)cc1	-70.9%
CCN(CC)CCCNC(=O)c1cn(CC)c2ccc(S(=O)(=O)N3CCc4ccccc4C3)cc2c1=O	1.94%
Cc1cc(N2CCN(C(c3ccccc3)c3ccccc3)CC2)n2ncnc2n1	8.18%
CC(NC(=O)c1cc(S(=O)(=O)N(C)C)ccc1Cl)c1ccc(-n2ccnc2)cc1 (centres unmarked)	-55.3%
O=C(CCc1nnc2ccc(N3CCCC3)nn12)Nc1cc(F)ccc1F	-9.58%
CC(=O)c1coc2ccc(OCC(=O)O)cc12	-0.294%
Cc1ccccc1CN1C2=NCCN2c2ccccc21.Cl	-13.7%
N#Cc1nc(COc2ccc(F)cc2)oc1N1CCN(Cc2ccccc2)CC1	-51%
CCN(CC(=O)NCc1ccc(F)cc1)Cc1nc2ccccc2c(=O)[nH]1	-8.93%
CC/C(=N\NC(=O)c1ccc(N2CCCC2=O)cc1)c1ccccc1	10.8%
CS(=O)(=O)N1CCc2cc(-c3csc(NC(=O)Cc4cccs4)n3)ccc21	-5%
COc1cc2c(cc1OC)C(C)N(CCc1ccc(Cl)cc1)CC2.O=C(O)/C=C\C(=O)O (centres unmarked)	-39.9%
CC1(c2nnc(-c3cccc(Cl)c3)o2)CC(c2ccccc2F)=NO1 (centres unmarked)	8.2%
CCC(=O)c1ccc(OCC(O)CNCCc2ccc(Cl)cc2)cc1 (centres unmarked)	-69.9%
COc1ccc(NC(=O)N2CCC(Cc3ccccc3)CC2)cc1	6.74%
CC(NC(=S)NCCCN1CCOCC1)C12CC3CC(CC(C3)C1)C2 (centres unmarked)	12.9%
Cc1cccn2c(=O)c3cc(C(=O)NC4CCCCC4)c(=N)n(CCN4CCOCC4)c3nc12	-51.7%

Compound	hERG current change (%, negative = inhibition) at 1uM
O=C(CCc1ccccc1)N1CCN(c2ccc([N+](=O)[O-])cc2)CC1	-67.4%
COC(=O)c1ccc(CN2CCC(CO)(Cc3cccc(OC)c3)CC2)cc1	-45.3%
CC(C)(C)OC(=O)N1CCC(Cc2cc(-c3cccc(Br)c3)no2)(C(=O)O)CC1	-14%
O=C(NCc1ccccc1)/C(=C\c1ccc([N+](=O)[O-])cc1)NC(=O)c1ccco1	-19.6%
Cc1ccc(-c2cc(-c3ccc(C)cc3)[n+](-c3ccccc3)c(-c3ccc(C)cc3)c2)cc1.[O-][Cl+3]([O-])([O-])[O-]	-77.3%
CCN(CC)S(=O)(=O)c1ccc(N/N=C/c2cc(OC)c(OC)cc2OC)nc1	17.4%
Cn1c(CC(=O)Nc2ccc(Cl)c(Cl)c2)nnc1SCC(=O)NCc1ccccc1	9.85%
O=C(c1ccccc1)N1CCN(CCc2ccccn2)CC1	16.3%
Cc1ccccc1CC1(CO)CCCN(C(=O)c2ccccc2Cl)C1 (centres unmarked)	-70.4%
O=C(NCCS(=O)(=O)N1CCC2(CC1)OCCO2)c1ccc(F)cc1	13.2%
COc1cccc(CNC(=O)CCC2CCCN(Cc3ccc(OC(F)F)cc3)C2)c1 (centres unmarked)	-80.1%
Cn1c(N)c(C(=O)COC(=O)c2ccccc2NCc2ccco2)c(=O)n(C)c1=O	9.3%
CC1CCCCN1CCCNC(=O)c1nn(C)c2c1CSc1ccccc1-2 (centres unmarked)	-23.4%
CCOC(=O)c1oc2ccccc2c1NC(=O)c1ccc(S(=O)(=O)N2CCCC2)cc1	-6.45%
COc1ccc(NC(=O)CN2CCC(C)CC2)cc1	-0.0667%
CN(CC1CCN(CCc2cccc(C(F)(F)F)c2)CC1)C(=O)c1ccc(F)cc1F	-35.9%
COc1ccc(C(=O)N2CCN(Cc3ccc4c(c3)OCO4)CC2)cc1[N+](=O)[O-]	-6.08%
O=C(Nc1ccccc1)c1ccc[n+](Cc2ccc([N+](=O)[O-])cc2)c1.[Br-]	5.28%
O=C(c1ccc(F)cc1)N1CCN(C(=O)c2ccc([N+](=O)[O-])cc2)CC1	-13.7%
CCOc1ccccc1N(CC(=O)Nc1ccccc1C(=O)NCc1ccco1)S(C)(=O)=O	2.08%
CN(CC1CCCN(CCc2ccccc2F)C1)C(=O)c1ccoc1 (centres unmarked)	-25.9%

Compound	hERG current change (%, negative = inhibition) at 1uM
Cc1cccn2c(=O)c3cc(C(=O)NC4CCCCC4)n(C)c3nc12	13.8%
N#Cc1nc(COc2cccc(Cl)c2)oc1NCCN1CCOCC1	-22.3%
C/C(=N/N1CCN(c2ccccc2)CC1)c1cccc([N+](=O)[O-])c1	8.81%
COc1cccc(-n2c(SCC(=O)Nc3nccs3)nnc2-c2ccoc2C)c1	-84.6%
CCN1CCN(C(=O)/C=C/c2ccc(C)cc2)CC1	4.54%
COCCC(=O)N1CCC(Oc2ccc(C(=O)N3C[C@@H]4CCC[C@H]3C4)cc2)CC1	5.49%
O=C(CSc1nnc(-c2ccco2)o1)N1c2ccccc2CCc2ccccc21	9.21%
CSc1ccc(/C=N/N2CCN(Cc3ccccc3Cl)CC2)cc1	9.96%
O=C(NCCN1CCOCC1)/C(=C/c1ccc(Cl)cc1)NC(=O)c1ccccc1	-83.1%
Cc1cc(O)c(C(=O)/C=C/c2ccccc2O)c(=O)o1	8.29%
COC(=O)CN1C(=O)[C@H]2[C@@H](C3CC3)N3C(=O)CN(Cc4ccc(-c5ccccc5)cc4)C(=O)[C@@]3(Cc3ccccc3)[C@H]2C1=O	15.6%
O=C(c1ccc2c(c1)ncn2C1CCCCC1)N1CCC2(CC1)OCCO2	0.618%
CN(C)S(=O)(=O)c1ccc(C(=O)OCCCN=C2NS(=O)(=O)c3ccccc32)cc1	-5.83%
CN(C)C/C=C(\c1ccc(Br)cc1)c1cccnc1.Cl.O	-35.3%
COCCn1c(SCC(=O)N2CC(=O)Nc3ccccc32)nc2ccccc2c1=O	-3.74%
CC(C)OC(=O)CSc1nc2c(cc1C#N)CCCCC2	10.2%
COc1cc(CN2CCC(Cc3ccccc3)CC2)cc(OC)c1OC.O=C(O)C(=O)O	-12%
Cl.c1ccc(OCCN2C3=NCCN3c3ccccc32)cc1	-51.5%
COc1cc(OC)cc(C(=O)NNC(=O)c2ccc(S(=O)(=O)N(C)c3ccccc3OC)cc2)c1	13.2%
COc1ccc(Cc2nnc(SCC(=O)Nc3ccc(C)c(Cl)c3)[nH]c2=O)cc1	5.51%
